# Results from PubChem BioAssay (NCI).
# About 83,000 compounds went through this panel and 20% of them were active in at least one assay; those are over-represented in the sample as a whole.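 Interpretation: 100, growth as untreated; towards 0, rising growth inhibition; 0, no net growth; 0 to -100, cell death. Compounds scoring below 10 were considered active.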 Unmarked numbers belong to inactive results. The source made the active and inactive calls.
# Columns and labels:
# Assay in all cases: NCI-60 one-dose screen, 48 h (100 = growth as untreated, 0 = no growth, -100 = all killed)
# Details in all cases: 10 µM unless noted
# SN12C renal = system: SN12C renal
# UO-31 renal = system: UO-31 renal
# TK-10 renal = system: TK-10 renal
# ACHN renal = system: ACHN renal
# CAKI-1 renal = system: CAKI-1 renal
# A498 renal = system: A498 renal
# CCRF-CEM leukemia = system: CCRF-CEM leukemia
# MOLT-4 leukemia = system: MOLT-4 leukemia
Compound,growth (SN12C renal),growth (UO-31 renal),growth (TK-10 renal) [%],growth (ACHN renal),growth (CAKI-1 renal),growth (A498 renal),growth (CCRF-CEM leukemia),growth (MOLT-4 leukemia)
Nc1nc(N)c2c(n1)NC(c1sc(Cl)nc1Cl)CC(c1ccccc1)=N2 (centres undefined),48.7%,46.6%,70.8,61.5%,44.8%,19.7%,38.9%,26%
Clc1ccc(Nc2ncnc3c2sc2ncccc23)cc1,20.5%,–,59.3,14.7%,15.3%,18.7%,21.2%,15%
CCOC(=O)c1ccccc1SC(C[N+](=O)[O-])c1ccccc1 (centres undefined),93.4%,99.4%,92.9,–,92.5%,87%,65.5%,94.3%
COC(=O)C(C)NC1=C(Cl)C(=O)C(NC(C)C(=O)OC)=C(Cl)C1=O (centres undefined),99.5%,89.8%,121,106%,103%,89.3%,96%,93.5%
COc1ccc(C(=O)/C=C/c2cn(-c3ccccc3)nc2-c2cccc(Nc3ccnc4cc(Cl)ccc34)c2)cc1,89.8%,86.6%,120,103%,94.3%,94.8%,48.3%,104%
CCN(CC)C(Cl)=Nc1ccc(Cl)cc1,99.2%,87.8%,101,98.5%,103%,99.6%,100%,95.7%
CC(=O)Nc1nonc1-c1nc2ccccc2n1Cc1ccc(C(C)(C)C)cc1,82.2%,46.1%,95.5,82.1%,69%,-4.2% (active),78.4%,51.7%
NS(=O)(=O)c1ccc(N2N=C(c3cccs3)CC2c2ccccc2O)cc1 (centres undefined),16.5%,34.9%,23.5,15.9%,24.2%,-13.2% (active),4.36% (active),8.13% (active)
COc1ccc(C2CC(c3cccc(Nc4ccnc5cc(Cl)ccc45)c3)=NN2c2ccccc2)cc1 (centres undefined),81.3%,–,111,58.8%,19.9%,55.7%,57.9%,64.3%
CC1=NOCC(=O)N1,102%,–,103,102%,96.3%,111%,90.3%,102%
Clc1ccc(Nc2ncnc3c2sc2ncccc23)c(Cl)c1,20.4%,-11.7% (active),59.6,9.32% (active),15.1%,26.7%,16.6%,8.22% (active)
Cc1cc(Cl)c2ccc(N(C)C)cc2n1,98%,84.4%,109,97.6%,93%,92.6%,95.9%,84.7%
CCCCn1c(C)nc2ccc(Nc3nc(Cl)nc4nc[nH]c34)cc21,74.6%,–,67.3,79%,60.5%,-0.303% (active),53%,37.9%
CC(C)CC(NC(=O)OCC1c2ccccc2-c2ccccc21)C(=O)O (centres undefined),104%,–,109,112%,86.6%,95%,98.7%,96.2%
COc1ccc2[nH]cc(C(c3ccc(Cl)cc3)N3CCCC3)c2c1 (centres undefined),109%,59%,87.6,93.1%,89.4%,87%,70.2%,75.1%
O=C(Nc1ccc(Oc2ccc(Nc3nc4ccccc4s3)cc2)cc1)Nc1ccc(Cl)c(C(F)(F)F)c1,1.99% (active),14.1%,12.6,–,12.4%,-18.3% (active),5.88% (active),5.65% (active)
O=Cc1ccc2nc(C(Cl)(Cl)Cl)ccc2c1,104%,81.8%,101,101%,99.7%,93.6%,91.9%,98.4%
COc1cc(C2CC(c3cccc(Nc4ccnc5cc(Cl)ccc45)c3)=NN2c2ccc(Cl)cc2)cc(OC)c1OC (centres undefined),57.1%,23.6%,76.7,–,-1.85% (active),64.9%,63.1%,–
COc1ccc(-c2nsc3c2NC(=O)CC3c2cccc(F)c2)cc1 (centres undefined),55.7%,70.5%,51.6,66.2%,38.5%,28.7%,49.5%,41.6%
CCCOC(=O)C1c2cc3c(cc2CC(C)C1C(=O)OCCC)OCO3 (centres undefined),104%,65.7%,94.2,101%,–,99.8%,–,90.9%
Cc1cc(C)c2c(n1)sc1c(Nc3ccc(Cl)cc3Cl)ncnc12,13.5%,-8.56% (active),56.7,–,12.9%,15.6%,16.1%,11.6%
O=C(CI)NCCNc1cccc2c(S(=O)(=O)O)cccc12,94.7%,–,111,107%,109%,92.7%,100%,98.3%
CC(C)(C)c1ccc(Cn2c(-c3nonc3N)nc3ccccc32)cc1,73.6%,–,81.9,77.3%,62.2%,80.1%,46.7%,62.6%
CC(=O)c1c(C)nc(-c2cc(C)cc(Cl)c2)nc1-c1cccc(Oc2ccccc2)c1,80.1%,85.2%,93.6,99.6%,68.2%,41.3%,32.5%,27.9%
Clc1ccc(-c2nc(Br)cn3ccnc23)cc1,86.5%,40.3%,85.7,–,73%,76.6%,92.8%,78.9%
Nc1nc(N)c2c(n1)NC(c1sc(Cl)nc1Cl)CC(c1ccc3c(c1)OCO3)=N2 (centres undefined),35.2%,30.4%,50.6,45%,26.5%,-2.91% (active),11.1%,25.3%
NC(N)=N/N=C/c1ccccc1,103%,88.3%,93.5,106%,86.9%,97.7%,84.8%,95%
O=C1CC2(O)CSc3nc(=O)cc(n32)N1 (centres undefined),96.9%,82.7%,106,101%,92.5%,104%,101%,107%
COc1cc(C2CC(c3ccc(Nc4ccnc5cc(Cl)ccc45)cc3)=NN2c2ccccc2)cc(OC)c1OC (centres undefined),76.3%,–,89.8,77.1%,48.2%,61%,47.5%,62.3%
COc1cc(C2CC(c3ccc(Cl)cc3)=NN2C=O)ccc1OS(=O)(=O)c1ccc(C)cc1 (centres undefined),97.1%,85.2%,110,90.9%,81.4%,74.1%,76.3%,91.5%
